# Results taken from PubChem BioAssay AID449762 (Southern Research Specialized Biocontainment Screening …, 2010).
# Among all 330,000 compounds or so, about 1,900 (0.58%) were called active. Roughly 4% stayed inconclusive and do not appear here. These entries were drawn from the full list. Results with a measured potency or affinity are listed apart. Unmarked numbers belong to inactive results. Rule as the data show it: inconclusive = inhibition above about 70% without an active follow-up result; inactive = below that.
# Assay: M. tuberculosis growth inhibition, HTS (AID 449762);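 also: bacterial growth assessed after seven days of incubation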
# Conditions: M. tuberculosis H37Rv growth inhibition, 7H9 media; at 25 µM; active compounds read high
row,SMILES,inhibition [%]
1,O=C(O)c1cc(O)c2c(c1)C(=O)c1cc(O)cc(O)c1C2=O,-5.47
2,O=C1c2cc(O)cc(O)c2C(=O)c2c1cc(O)c([C@@H](CO)CCO)c2O,-12.7
3,CCOc1ccccc1NC(=S)NC1CCCCC1,-19.5
4,CCc1nn(CC(=O)NCCN2CCN(C)CC2)c(=O)c2cc3c(OC)cccc3n12,7.05
5,Cc1ccc(N=CC2=C(O)CC(c3ccco3)CC2=O)cc1 (configuration not stated),-6.24
6,CCc1ccc(N=CC2=C(O)CC(c3ccco3)CC2=O)cc1 (configuration not stated),0.59
7,Cc1cccc(C)c1NC(=O)C1NC(=O)CC1c1ccccc1 (configuration not stated),17.9
8,CCOc1ccc(C2/C(=C(/O)c3ccc(S(=O)(=O)N4CCCCC4)cc3)C(=O)C(=O)N2CCCOC)cc1OC (configuration not stated),-12.5
9,COc1ccc(N(C(C)C(=O)NN=C2CCCC2)S(C)(=O)=O)cc1 (configuration not stated),-2.55
10,COc1ccc(-n2ccnc2)cc1,1.26
11,Cc1ccc2cccc(Oc3ncnc4sc(C)c(C)c34)c2n1,42
12,COc1ccc2oc(C(=O)OCC(=O)Nc3cc(S(=O)(=O)N4CCOCC4)ccc3OC)c(C)c2c1,0.56
13,COc1ccccc1C(=O)NNC(=O)C(=O)NC(C)C,61.6
14,Cc1ccc2nc(SCc3nc4c(cnn4-c4ccccc4)c(=O)[nH]3)[nH]c2c1,0.73
15,Cc1ccc(-c2nc3ccccc3o2)cc1NC(=S)NC(=O)/C=C/c1ccco1,-10.3
16,Cc1ccc(-c2nc3ccccc3s2)cc1NC(=S)NC(=O)/C=C/c1ccco1,-2.81
17,CCOC(=O)[C@H]1[C@H]2COc3ccccc3[C@@H]2N2C(=O)c3cc(F)c(F)cc3NC(=O)[C@@]12C,-2.93
18,CC(C)NS(=O)(=O)c1ccc(OCC(=O)NCC2CCCO2)c(Cl)c1 (configuration not stated),-3.59
19,COc1ccc(NC(=O)c2c(Cl)nc3ccccn23)cc1,9.69
20,CC(C)(C)c1ccc(C(=O)OCCNC(=O)c2c(Cl)nc3ccccn23)cc1,-5.57
21,CSc1ccccc1C(=O)N1CCN(c2cccc(Cl)c2)CC1,-1.96
22,O=S1(=O)CCC(n2ncc3c2/C(=C/c2ccccc2)CC3)C1 (configuration not stated),4.34
23,Cn1c(CNC(=O)c2ccco2)nnc1SCC(=O)c1ccc(F)cc1,-2.19

row,SMILES,inhibition [%]
1,O=C(Nc1ccccc1)C1=C[C@H](C2CCCCC2)C[C@H](OCc2ccc(CO)cc2)O1,8.7
2,O=C(Nc1ccccc1)C1=C[C@@H](C2CC2)C[C@@H](OCc2ccc(CO)cc2)O1,5.14
3,O=C(c1cc(-c2ccncc2)nc2ccccc12)N1CCN(Cc2ccccc2)CC1,-9.48
4,Cc1ccccc1CN1CCN(C(=O)c2cc(-c3ccncc3)nc3ccccc23)CC1,12.1
5,C[C@H]1CC[C@]2(O[C@H](CCO)C[C@H](O)[C@H]2O)O1,3.36
6,O=C(Nc1cc(F)ccc1F)C1CCCO1 (configuration not stated),-6.27
7,Cc1ccc(C(=O)Nc2ccc([N+](=O)[O-])cn2)o1,-6.44
8,C=CCc1c(C)nc(SC)nc1Nc1ccc(C)cc1,56
9,C=CCc1c(C)nc(SC)nc1Nc1ccc(C(=O)O)cc1,-7.64
10,Cc1cccc(C(=O)NCc2nnc(SCC(=O)N3CCN(c4ccccc4)CC3)n2C)c1,0.25
11,CSc1ncc(C(=O)Nc2ccccc2Cl)c(C)n1,6.57
12,CSc1ncc(C(=O)Nc2ccccc2C)c(C)n1,58.1
13,Cc1ccc(NC(=O)COC(=O)CCn2c(C)csc2=O)cc1S(=O)(=O)N1CCOCC1,-2.47
14,O=C(O)c1ccc(Nc2ncc([N+](=O)[O-])cc2[N+](=O)[O-])cc1,3.64
15,O=[N+]([O-])c1ccc(Nc2ccc(Cl)cc2)nc1,25.4
16,O=C(COC(=O)c1ccccc1Br)Nc1ccc2[nH]c(=O)[nH]c2c1,-0.67
17,CS(=O)(=O)c1ccccc1-c1nnc(NC(=O)C2=COCCO2)o1,0.09
18,Cc1ccc(C)c(-c2csc(NC(=O)C3=COCCO3)n2)c1,65
19,Cc1c(NS(=O)(=O)c2cccc(C(=O)OCC(=O)N(C)C3CCCCC3)c2)c(=O)n(-c2ccccc2)n1C,-13.2
20,S=C(NCc1cccnc1)NCc1cccnc1,-1.16
21,NC(=S)NCc1cccnc1,-5.18
22,CCCOc1ccc(C(=O)NCc2cccnc2)cc1,1.16
23,CCOc1ccc(C(=O)NC(=S)NCc2cccnc2)cc1,-0.27

row,SMILES,inhibition [%]
1,C[C@H](CO)N1C[C@H](C)[C@@H](CN(C)S(=O)(=O)c2cn(C)cn2)Oc2ccc(NC(=O)Nc3ccc4c(c3)OCO4)cc2C1=O,3.14
2,COc1cccc(C2=NN(C(=O)c3ccc(C)o3)C(O)(C(F)(F)F)C2)c1 (configuration not stated),3.82
3,Cc1coc2cc3oc(=O)c(CCC(=O)NCCCN4CCCC4=O)c(C)c3cc12,-8.05
4,CN(C(=S)Nc1ccc(F)cc1)C1(c2ccccc2Cl)CCCCC1=O (configuration not stated),-2.19
5,O=C(O)COc1ccccc1/C=N/NC(=O)C(O)c1ccccc1 (configuration not stated),-3.84
6,c1ccc2c(-c3csc(-c4ccncc4)n3)c[nH]c2c1,2.11
7,Brc1ccc(-c2csc(-c3c[nH]c4ccccc34)n2)cc1,20.1
8,CCCC(C)NC(=O)COC(=O)c1ccc(Cl)c(S(N)(=O)=O)c1 (configuration not stated),-0.98
9,N#CCOC(=O)c1c2c(nc3ccccc13)CCC2,1.84
10,C=CCN(CC=C)C(=S)NC(=O)/C=C/c1ccccc1,-2.7
11,CN(Cc1ccccc1)C(=S)NC(=O)c1ccc(-c2ccccc2)cc1,26.7
12,O=C(/C=C/c1ccc(OC2CSC2)cc1)c1ccc(Cl)cc1,11.9
13,COCCNC(=O)c1cc2c(-c3ccccc3F)nn(C)c2s1,12.7
14,COc1cccc(-c2nn(C)c3sc(C(=O)Nc4ccc5c(c4)OCCO5)cc23)c1,3.01
15,COc1ccc(C2/C(=C(/O)c3ccc(F)cc3)C(=O)C(=O)N2CCCN2CCOCC2)cc1OC (configuration not stated),-2.8
16,Cn1c(C(F)(F)F)nc2c(=O)oc3ccccc3c21,66.9
17,Cc1nc2c(=O)oc3ccccc3c2n1-c1ccccc1,-4.41
18,COc1cc(Cl)ccc1NC(=S)N(CCCN1CCOCC1)Cc1cn(C)c2ccccc12,-4.57
19,O=C(Nc1ccc(Oc2ccc3c(c2)C(=O)N(c2ccc(O)cc2)C3=O)cc1)c1cccs1,2.92
20,COCCNc1nc(-c2cc(C(=O)Nc3ccccc3)on2)cc(C(C)C)n1,14.4
21,CCCNc1nc(C)cc(-c2cc(C(=O)Nc3ccccc3)on2)n1,28.1
22,COC(=O)C1CCCCN1C(=O)CCc1nnc(CCc2c[nH]c3ccccc23)o1 (configuration not stated),0.08
23,CCCCNC(=O)c1ccc(N2CCC3(CC2)OCCO3)c([N+](=O)[O-])c1,-3.04

row,SMILES,inhibition [%]
1,COCCNC(=O)c1ccc(N2CCC3(CC2)OCCO3)c([N+](=O)[O-])c1,-3.57
2,N#C[C@@H]1[C@@H]2C(=O)N(c3ccc4c(c3)OCCO4)C(=O)[C@@H]2C2c3ccccc3C=CN21 (some centres not stated),-6.97
3,CCn1c(SCC(=O)Nc2cc(C(C)(C)C)nn2-c2ccccc2)nnc1-c1cccs1,-2.18
4,COc1cccc(N2CCN(C(=O)CCCCCNc3nc(=S)[nH]c4ccccc34)CC2)c1,13.8
5,O=C(C1CCC(CNc2nc(=S)[nH]c3ccccc23)CC1)N1CCN(c2ccccn2)CC1 (configuration not stated),6.46
6,CCOC(=O)c1ccc(-c2c(-c3ccccc3OC)sc3cc4c(cc23)OCO4)cc1F,6.83
7,O=C(Cc1c(F)cccc1Cl)Nc1ccc(S(=O)(=O)N2CCOCC2)cc1,-7.05
8,CCOC(=O)CNC(=O)CNC(=O)c1nn(-c2ccc(OC)c(OC)c2)c(=O)c2ccccc12,23.4
9,CCOC(=O)N1CCN(C(=O)CNC(=O)c2nn(-c3ccc(OC)c(Cl)c3)c(=O)c3ccccc23)CC1,7.01
10,O=C(c1ccccc1N(Cc1ccccc1)S(=O)(=O)c1ccccc1)N1CCOCC1,-3.28
11,Cn1c(=O)n(C)c2cc(NC(=O)COc3ccc(F)cc3)ccc21,-1.78
12,O=C1CCN(CCc2ccccc2)CCN1[C@H](CSc1ccccc1)c1ccccc1,21.9
13,CC(O)CNc1nc2sc3c(c2c(=O)n1CCc1ccccc1)CCCCC3 (configuration not stated),-3.46
14,c1ccc2c(c1)ncn2-c1ncnc2sc3c(c12)CCCC3,7.95
15,O=C(COc1ccccc1Cl)Nc1ccc2c(c1)C(=O)NC2=O,-3.92
16,CCOC(=O)COc1ccc2c(c1)C(=O)CC(C)(C)O2,54.7
17,CC1(C)CC(=O)c2cc(OCC(=O)NCc3cccnc3)ccc2O1,-4.88
18,COc1ccc2c(c1OC)C(=O)N1C2SC(C)(C)[C@H]1C(=O)NC(C)C (some centres not stated),-6.91
19,COc1ccc(-c2cc3nc(C)n(N)c(=O)c3s2)cc1,-2.06
20,COc1ccc(-c2cc3nc[nH]c(=O)c3s2)cc1,65.4
21,COc1ccc(CC(=O)Nc2nc(C)cs2)cc1OC,0.84
22,O=C(C1CCC(=O)N(C2CCCCCC2)C1)N1CCN(c2ccccc2Cl)CC1 (configuration not stated),1.52
23,Cc1ccccc1N1CCN(C(=O)C2CCC(=O)N(C3CCCC3)C2)CC1 (configuration not stated),2.89
